Screening results deposited in PubChem BioAssay by National Center for Advancing Translational Sciences (NCATS).
Only some compounds are listed: those with a hit (about 3.1% of all), similar ones and a draw of the others.
TexasRed fluor = Texas Red fluorescence interference in TRb-SRC2 counter-screen; TRb/SRC2 Texas Red total fluorescence interference; Potency, µM (titrated, usually from 106 µM), inactives show top-dose fluorescence change, negative = quenching; hit rate 0.29% among 280,000; active = well fitted curve in either direction with a large enough effect; inconclusive = small, poorly fitted or top-dose-only effect
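Flags fluorescent or light-absorbing compounds by total fluorescence, S + 2P, at 555 nm excitation and 632 nm emission. Mixture: 20 nM Texas Red SRC2 peptide, 0.6 uM human TRb LBD, 1 uM T3, 5% DMSO; compound exposure 5 h at ambient temperature.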
TRb-SRC2 inh = inhibitors of human thyroid hormone receptor beta-SRC2 interaction | P10828 | Potency, µM (top dose mostly 106 µM), for inactives: at the highest dose activity change, negative = inhibition, usual class: inhibitors | hit rate 0.065% among 280,000 | TRbeta-SRC2 peptide binding, fluorescence polarization; receptor liganded with 1 µM T3;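 note: plate controls were bound peptide for no effect and peptide without receptor for full effect; nearly all actives have a fitted effect of over 50% in size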
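A fluorescence polarization screen tested compounds at multiple concentrations against complex formation between 0.6 uM TRb ligand-binding domain and 20 nM Texas Red SRC2 peptide, with 1 uM T3 present; readout after 5 hr.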
Tau fluor cs = counter-screen for tau fibril formation inhibitors. hit rate 0.93% among 280,000. tau K18 P301L Alexa594 fluorescence, heparin fibrillization. Potency, µM (doses to about 57.7 µM), without a hit: at the top dose activity change, negative = decrease; note: nearly all actives have a fitted effect of over 55% in size
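Human K18 P301L tau (15 uM unlabeled plus 0.24 uM Alexa 594-labeled, final) in 100 mM sodium acetate pH 7 was mixed with compound and 20 uM heparin and incubated 6 hr at 37 C.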
Tau fibril FP = inhibitors of human tau fibril formation; P10636; K18 P301L tau heparin fibrillization, Alexa594 FP, 6 h; Potency, µM (highest dose often 57.7 µM), for the others: top-dose activity, negative = inhibition, actives largely listed as inhibitors; hit rate 0.39% among 280,000; note: nearly all actives have a fitted effect of over 55% in size
Target sequence (P10636 561-689 P618L limits assumed): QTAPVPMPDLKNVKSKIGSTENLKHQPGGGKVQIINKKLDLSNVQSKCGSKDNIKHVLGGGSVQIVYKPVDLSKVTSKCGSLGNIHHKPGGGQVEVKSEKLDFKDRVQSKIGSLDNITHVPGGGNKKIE
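Quantitative HTS format: compounds meet 15 uM recombinant K18 P301L tau and Alexa 594-tau tracer in 100 mM sodium acetate pH 7; 20 uM heparin triggers fibrillization at 37 C over 6 hr; FP gives the signal.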
Tau ThT inhib = blocks human tau fibril formation measured by thioflavin T. P10636. recombinant tau K18 P301L (four-repeat tau fragment), heparin-induced fibrillization, ThT fluorescence. Potency, µM (doses to about 57.4 µM), without a hit: at the highest dose activity, negative = inhibition, hits mostly inhibitors. hit rate 2.1% among 270,000. AID 1460; note: nearly all actives have a fitted effect of over 55% in size
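K18 P301L tau (15 uM + 0.24 uM Alexa 594-tagged), heparin 20 uM, NaOAc pH 7, 6 h 37 C; ThT 30 uM, 1 h RT, ex 450/em 510 nm.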
Numbers without * were called inactive; ? = inconclusive; . = no result shown; ! = not active in a repeat; [ ] = remark or other dose. Unless noted, calls come from the whole dose curve; as a rule, active = well fitted curve in the direction sought with a large enough effect; inconclusive = small, poorly fitted or top-dose-only effect, or another doubt; inactive = no such curve, though single readings can be large; an effect the other way counts as inactive or inconclusive. Unless noted, % is set by controls: 0 for no effect and ±100 for the full control effect; potency is the fitted concentration of half-maximal effect.

SMILES	TexasRed fluor	TRb-SRC2 inh	Tau fluor cs	Tau fibril FP	Tau ThT inhib
C=C1CC[C@H](O)C/C1=C/C=C1\CCC[C@]2(C)[C@@H]([C@H](C)CCCC(C)C)CC[C@@H]12	3%	-14%	-22%	?	22µM*
O=c1[nH]c(=S)[nH]c(O)c1N=Nc1cccc(S(=O)(=O)N2CCOCC2)c1	-7%	-1%	-5%	-2%	?
O=C(N=Nc1c(O)[nH]c(=O)[nH]c1=O)C1COc2ccccc2O1 (centres undefined)	0%	5%	-11%	?	28µM*
CC1=CC(=O)c2c(O)cccc2C1=O	-10%	-6%	2.2µM*[quencher]	3.2µM*	2.5µM*
CNC(=O)Oc1cccc(-c2cn3cc(OC(=O)NC)ccc3n2)c1	?	?	?	-12%	14µM*
CCCN1CCc2cccc3c2C1Cc1ccc(O)c(O)c1-3 (centres undefined)	-7%	2%	18µM*[quencher]	32µM*	14µM*
Cc1cc(C=C2C(=O)NC(=S)NC2=O)c(C)n1-c1ccc2c(c1)OCO2	28184µM*[quencher]	-9%	?	-8%	14µM*
OC(Cn1cncn1)(c1ccc(F)cc1)c1ccccc1F (centres undefined)	1%[201 µM]	4%[201 µM]	.	.	.
O=C1C=C2C(=CCOC2O)O1 (centres undefined)	3%[201 µM]	5%[201 µM]	-19%	2µM*	2.2µM*
COCCCNC(=O)c1c(NC(=O)c2ccccc2Cl)n(Cc2ccccc2)c2nc3ccccc3nc12	1%	1%	-11%	5%	4%
N#CC(C#N)=NNc1ccc(OC(F)(F)F)cc1	-6%	-7%	?	?	7.9µM*
O=[N+]([O-])/C=C/c1ccccc1	1%	3%	.	.	.
COC(=O)C[C@]1(C(=O)OC)CN(C#N)N(c2ccc(Cl)cc2)C12c1ccccc1-c1ccccc12	-4%	-3%	-20%	?	14µM*
Cc1cc(/C=C2\C(=O)NC(=S)N(C)C2=O)c(C)n1C1CCCCC1	3%	11%	-11%	-1%	?
COC(=O)C[C@@](O)(CCC(C)(C)O)C(=O)O[C@@H]1C(OC)=C[C@]23CCCN2CCc2cc4c(cc2[C@@H]13)OCO4	3%	9%	.	.	.
O=[N+]([O-])c1ccc(N2CCCNCC2)c2ncccc12	-1%	8%	-4%	1%	?
c1ccc(C2CC2)c(OCC2=NCCN2)c1	45µM*![fluorescent]	?	-1%	6%	1%
COc1cccc2c1cc([N+](=O)[O-])c1c(C(=O)O)cc3c(c12)OCO3	-10%	-3%	?	-2%	14µM*
